Bioassay records as filed in PubChem BioAssay.
MCF10A rerep: inducers of DNA re-replication in MCF 10A breast cells. MCF 10A DNA re-replication, Hoechst nuclear intensity, 48 h. Potency, µM (titrated, usually from 46.1 µM), inactives show at the highest dose activity, positive = re-replication, usual class: activators. 2.9% of 350,000 active; also: % of control where 0% means no effect; nearly all actives have a fitted effect of over 50% in size
KB-V1 cytotox: KB-V1 MDR subline cytotoxicity; KB-V1 MDR cells viability, CellTiter-Glo, 72 h; Potency, µM (titrated, usually from 46.1 µM), hits mostly cytotoxic; 3.4% of 400,000 active; AID 1347076; also: % is scaled to controls: 0 for no effect and ±100 for the full control effect; nearly all actives have a fitted effect of over 60% in size
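Cytotoxicity via CellTiter-Glo luminescence after 72 h compound exposure at 37 degrees C. Cells: drug-selected KB-V1 line, DMEM phenol-red free plus 10% FBS. Compounds tested at multiple concentrations; normalized data fitted to concentration-effect curves.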
SW480 rerep: induces DNA re-replication in SW480 colon adenocarcinoma cells; SW480 DNA re-replication, Hoechst DNA content imaging, 48 h; Potency, µM (top dose mostly 46.1 µM), for inactives: at the top dose re-replication activation, hits mostly activators; 1.8% of 340,000 active; AID 624297; also: % of control where 0% means no effect; nearly all actives have a fitted effect of over 55% in size
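Quantitative HTS format with DMSO vehicle controls; 48 hr drug incubation at 37 C, then 40 min Hoechst staining and scanning imager measurement at 405 nm excitation.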
KB-3-1 cytotox: kills parental KB-3-1 adenocarcinoma cells | Potency, µM (top dose mostly 46.1 µM), actives largely listed as cytotoxic | 1.4% of 400,000 active | KB-3-1 viability, CellTiter-Glo ATP luminescence, 72 h | AID 1347075; also: % is scaled to controls: 0 for no effect and ±100 for the full control effect; nearly all actives have a fitted effect of over 60% in size
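Using CellTiter-Glo luminescence, growth of non-resistant KB-3-1 adenocarcinoma cells is assessed 72 h after pin-tool compound addition at 37 °C. Normalized responses across the concentration series yield fitted curves.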
HT1080 IDH1KD tx: HT-1080 IDH1 knockdown cell toxicity (counter line); HT-1080 IDH1 knockdown viability, ATP luminescence, 48 h; AID 686971; 2% of 360,000 active; Potency, µM (series often up to 46.1 µM), inactives show at the top dose activity, negative = toxicity, usual class: cytotoxic;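 also: 0% = DMSO wells and -100% = cell-free medium wells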
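% activity derives from luminescence (CellTiter-Glo), normalised to DMSO and no-cell wells. HT-1080-IDH1KD cells, 750/well, had 48 h compound exposure at 37 °C.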
HT1080NT lethal: kills 2HG-producing HT-1080-NT fibrosarcoma cells. HT-1080-NT fibrosarcoma viability, CellTiter-Glo ATP luminescence, 48 h. Potency, µM (doses to about 46.1 µM), without a hit: at the highest dose activity, negative = less viability, usual class: cytotoxic. 1.6% of 360,000 active. AID 686970;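 also: NT is the 2HG producing partner of a matched IDH1 knockdown line; 0% = DMSO-treated cells and -100% = media-only wells without cells; nearly all actives have a fitted effect of over 55% in size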
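Read-out is CellTiter-Glo luminescence after 10 minutes at room temperature, following 48 hours' compound treatment of HT-1080-NT cells (750 cells/well, RPMI, 5% FBS, 37 degrees C).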
Starred values were filed as active, the others as inactive; i = inactive; ? = inconclusive; nt = no result shown. Hits are enriched below; roughly 7.9% of the tested compounds scored in any of these assays. Calls follow the shape of the dose curve; as a rule, active = well fitted curve in the direction sought with a large enough effect; inconclusive = small, poorly fitted or top-dose-only effect, or another doubt; inactive = no such curve, though single readings can be large; an effect the other way counts as inactive or inconclusive. Potency is read from the fitted curve at half-maximal effect.

SMILES	MCF10A rerep	KB-V1 cytotox	SW480 rerep	KB-3-1 cytotox	HT1080 IDH1KD tx	HT1080NT lethal
O=C(Nc1nc(-c2nc3ccccc3s2)cs1)c1ccc(S(=O)(=O)N2CCOCC2)cc1	22%	4.6µM*	2%	?	?	?
COc1cc(-c2noc(C)c2/C=C/c2ccc(C(=O)O)cc2)cc(OC)c1OC	?	i	?	?	18µM*	?
O=C(Nc1cccc(NC(=O)c2ccco2)c1)c1ccc2c(c1)OCO2	-26%	13µM*	0%	i	6%	-6%
CCCn1c(SCC(=O)NCCc2ccccc2)nnc1-c1ccccn1	4%	?	-1%	i	12%	11%
COc1ccc(/C=N/N(C)C2=NS(=O)(=O)c3ccccc32)cc1	4%	i	0%	i	-9%	10%
COc1cccc(C2CC(=O)Nc3c2c(=O)nc2c(C)cccn32)c1OC (centres undefined)	nt	?	nt	i	nt	nt
COc1cc(NC(=O)CSc2nnc3c4ccccc4n(C)c3n2)cc(OC)c1OC	nt	nt	nt	nt	-12%	2%
Cc1cc(Cl)c(S(=O)(=O)N2CCSCC2)cc1OCC(=O)NC1CCCCC1	?	3.7µM*	?	?	-22%	?
Cc1cc(NC(=O)N2CC=C(c3c[nH]c4ccccc34)CC2)ccc1Br	nt	i	nt	i	nt	nt
Cc1cc(C)c(NC(=O)COc2ccc3c(C)cc(=O)oc3c2)c(C)c1	nt	i	nt	i	nt	nt
CCCOc1ccc2oc(=O)c3c(c2c1)CCCN3C(=O)CN1CCN(c2ncccn2)CC1	5%	i	4%	i	18%	13%
COc1ccc(-c2n[nH]c3c2CN(C(=O)c2ccc(OC)c(OC)c2)CC3)cc1	21µM*	?	?	7.3µM*	21µM*	-27%
CS(=O)(=O)Nc1cccc(C(=O)CC2(O)C(=O)Nc3ccc(Br)cc32)c1 (centres undefined)	8.2µM*	i	?	i	0%	0%
COC(=O)c1ccc2nc(C)cc(Nc3ccc(O)cc3)c2c1	nt	?	nt	i	nt	nt
Cc1ccc(OCC(=O)Nc2ccccc2N2CCCC2)c(C)c1	67%	i	5%	i	-4%	1%
COc1ccc(NC(=O)c2cc(-c3sc(NC(=O)c4ccccc4)nc3C)n(Cc3ccccc3)n2)cc1	nt	i	nt	i	-7%	2%
c1coc(CN(Cc2ccco2)c2ncnc3c2oc2ccccc23)c1	?	16µM*	?	?	?	?
COc1ccc(C(C(=O)Nc2ccc(F)cc2)N2CCN(CC(=O)N3CCCC3)CC2)cc1 (centres undefined)	nt	i	nt	i	-2%	15%
CCOC(=O)c1cn2nc(-c3ccc(OC)cc3)cc2nc1C1CCN(C(=O)OC(C)(C)C)CC1	?	6.5µM*	21%	i	4%	9%
O=c1c2ccccc2nc(/C=C/c2cc(Br)ccc2O)n1CCCO	?	?	?	21µM*	?	?
Cc1ccc(Cn2cc(S(=O)(=O)c3ccc(C)cc3)c(=O)c3cc(F)c(N4CCCC4)cc32)cc1	nt	i	nt	i	nt	nt
COc1ccc(CNc2ncc(-c3ccc(F)cc3)n2C)c2ccccc12	?	?	2%	i	?	23µM*
